Screening data as filed in PubChem BioAssay.
The full list was thinned out, with hits kept by preference.
Artemis endo inh: Artemis endonuclease inhibitors, primary screen, biochemical, fluorescence intensity, FAM/BHQ-1 hairpin substrate | Protein artemis (Homo sapiens), Q96SD1 | recombinant Artemis, quenched FAM hairpin cleavage fluorescence | inhibition, % at 10 µM | actives 0.78% (n = 30,000);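 active = at 10 µM dose, at least 30% inhibition, measured as corrected fluorescence normalized to stimulator and neutral control wells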
Large screens that a line does not name were inactive.

Cc1nc2c(=O)n(C)c(=O)nc-2n(C)n1	Artemis endo inh 78.4
O=C(c1ccco1)c1cn(Cc2ccc(Cl)cc2)c2ccccc12	none
Nc1c(C(=O)NC2CCCC2)c2nc3ccccc3nc2n1CC1CCCO1 (stereo not drawn)	Artemis endo inh 30.6
COC(=O)c1c(N)n(Cc2ccc(OC)cc2)c2nc3ccccc3nc12	Artemis endo inh 31.0
OC1(CN2CCOCC2)C2CC3CC(C2)CC1C3 (stereo not drawn)	none
CC(C)OCCCNC(=O)c1c(N)n(Cc2cccs2)c2nc3ccccc3nc12	none
CNCC(O)c1cccc(OC(=O)c2ccccc2C)c1 (stereo not drawn)	none
O=C1c2ccccc2C(=O)N1Cc1nc2ccccc2c(=O)n1-c1cccnc1	none
CCOC(=O)c1ccc(N2C(=O)CC(N3CCC(C#N)(c4ccccc4)CC3)C2=O)cc1 (stereo not drawn)	none
COCCOC(=O)c1c(N)n(Cc2ccco2)c2nc3ccccc3nc12	none
COCCOC(=O)c1c(N)n(Cc2ccc(OC)cc2)c2nc3ccccc3nc12	none
CCCCCSc1cc(OC)c(CCN)cc1OC	none
CCCCCCCSc1cc(OC)c(CCN(C)C)cc1OC	none
CCOC(=O)c1c(N)n(CCCOC(=O)c2ccco2)c2nc3ccccc3nc12	none
COCCCn1c(N)c(C(=O)OCCOC)c2nc3ccccc3nc21	Artemis endo inh 38.0
CC(C)OC(=O)c1c(N)n(Cc2ccco2)c2nc3ccccc3nc12	none
O=C(Cn1c2c(c(-c3ccccc3Cl)cc1=O)CCC2)N1CCC2(CC1)OCCO2	none
CN(C)C(=O)Oc1cccc(NC(=O)N2CCOCC2)c1	none
CCCCc1nc2ccccc2c(=O)n1-c1ccccc1[N+](=O)[O-]	none
Clc1ccc(-c2nc3ccc(Cl)cn3c2CN2CCOCC2)cc1	none
O=C(c1cc(-c2cccnc2)nc2ccc(Cl)cc12)N1CCC2(CC1)OCCO2	none
CC12CCCCC1N(O)CN2O (stereo not drawn)	none
Cc1cccnc1-n1c(C)nc2ccccc2c1=O	none
CC(=O)c1ccc2c(c1)C1C(Cl)C(Sc3ccccc3[N+](=O)[O-])CC1C(c1ccccc1[N+](=O)[O-])N2 (stereo not drawn)	Artemis endo inh 31.0
Cc1[nH]c2c(C(F)(F)F)cccc2c1CCN	none
